# Data published in PubChem BioAssay (NCI).
# About 83,000 compounds went through this panel and 20% of them were active in at least one assay; those are over-represented in the sample as a whole.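 Each cell line was grown in a 96-well plate and treated with one concentration of compound for 48 hours. Values below 10 were considered active.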 A number with no mark means an inactive call. Calls of active or inactive are those of the source.
# Test system: NCI-H322M lung
# Assay: NCI-60 one-dose screen, 48 h (100 = growth as untreated, 0 = no growth, -100 = all killed)
# Details: 10 µM
# Protocol: Growth inhibition of the NCI-H322M human Non-Small Cell Lung tumor cell line is measured as a screen for anti-cancer activity. Cells are grown in 96 well plates and exposed to the test compound for 48 hours. Compounds are tested at a single concentration, which is 10^-5 M for most compounds. The reported endpoint is percent growth (GI% or GIPRCNT), where numbers from 0 - 100% represent growth inhibition, and numbers from -100% - 0 represent cell death. For example, a value of 40 represents 60% growth inhibition. A value of 0 means no net growth occurred over the course of the experiment. A value of -40 indicates 40% of cells at the beginning of the experiment died by the end of the experiment. A value of -100 means all cells are dead at the end of the experiment.
# NCI-60 Human Tumor Cell Lines Screen was performed using the standard one-dose NCI protocol, which is described in more detail at https://dtp.cancer.gov/discovery_development/nci-60/default.htm.
# Compounds with GIPRCNT values below 10 were considered active. Activity score was based on GIPRCNT using the following formula: […]
# Score is 0 for GIPRCNT values of 100 or above, 50 for GIPRCNT values of 0, and 100 for GIPRCNT values of -100.
row,SMILES,growth
1,Cc1cc(N=C2NC(=O)S/C2=C\c2ccc(F)cc2)n[nH]1,32.3%
2,O=C(Nc1ccc(Oc2ncnc3scc(Nc4n[nH]c(=S)s4)c23)cc1)C1(C(=O)Nc2cccc(C(F)(F)F)c2)CC1,101%
3,COc1ccc(OC)c(-n2cc(C#N)c(N)c2C(=O)c2ccc(Cl)cc2Cl)c1,76.8%
4,CCOC(=O)c1ccc(NC(=O)CSC(CC(=O)c2sc(Nc3ccccn3)nc2C)c2ccccc2F)cc1 (stereo not given),17.5%
5,CC1(C)CC[C@]2(C(=O)O)CC[C@]3(C)C(=CCC4[C@@]5(C)C[C@@H](O)[C@@H]6OC(c7cccc(F)c7)OC[C@@]6(C)C5CC[C@]43C)C2C1 (stereo not given in full),34.2%
6,Cn1cc(-c2cc3nc(-c4c[nH]c5ccccc45)cc(N)n3n2)c2cc(Cl)ccc21,-98.8% (active)
7,O=C(c1ccccc1)c1ccc2nc(-c3ccccc3Br)[nH]c2c1,-96.2% (active)
8,COc1ccccc1-n1cc(C#N)c(N)c1C(=O)c1ccc(Cl)cc1Cl,48%
9,Cn1cc(-c2nc(N)nnc2-c2c[nH]c3ccccc23)c2cc(Br)cnc21,37.2%
10,COc1cc(C2CC(c3ccccc3)=Nc3c(N)nc(N)nc3N2)ccc1Oc1nc(NCCO)nc(N2CCOCC2)n1 (stereo not given),90.6%
11,O=[N+]([O-])c1cccc(-c2nnc3c(/C=C/c4ccccc4O)nc4ccccc4n23)c1,55.8%
12,Cc1ccc(COc2ccc(NC(=O)Nc3ccc(Cl)c(C(F)(F)F)c3)cc2)cc1,77.4%
13,COc1ccc(Cn2cc(C#N)c(N)c2C(C)=O)c(OC)c1,103%
14,COc1ccc(C2c3sc4ccc(C)cc4c3Oc3nc[nH]c(=O)c32)cc1 (stereo not given),105%
15,COc1cc(-c2nc3ccc(C)cc3[nH]2)ccc1OCc1nnc(-c2ccccc2Br)o1,87.3%
16,Cc1ccc(S(=O)(=O)N2CCN(S(=O)(=O)c3oc(-c4ccccc4)nc3C#N)CC2)cc1,84.8%
17,C#C[C@]1(O)CC[C@H]2[C@@H]3CC=C4c5sc(Nc6cc(C)cc(C)n6)nc5CC[C@]4(C)[C@H]3CC[C@@]21C,14.7%
18,O=C(CC(=O)Nc1ccc(Oc2ncnc3scc(Nc4n[nH]c(=S)s4)c23)cc1)Nc1ccc(Br)cc1,106%
19,C#C[C@]1(O)CC[C@H]2[C@@H]3CC=C4c5sc(Nc6ccc(C(F)(F)F)cn6)nc5CC[C@]4(C)[C@H]3CC[C@@]21C,13.7%
20,C#C[C@]1(O)CC[C@H]2[C@@H]3CC=C4c5sc(Nc6ccc(N(C)C)cc6)nc5CC[C@]4(C)[C@H]3CC[C@@]21C,42.5%

row,SMILES,growth
1,COc1ccc(C2OC[C@@]3(C)C4CC[C@]5(C)C(CC=C6C7CC(C)(C)CC[C@]7(C(=O)O)CC[C@]65C)[C@@]4(C)C[C@@H](O)[C@@H]3O2)cc1 (stereo not given in full),83.5%
2,COc1cc(Nc2nc(O)c(/C=C3\C=Nc4ccccc43)s2)cc(OC)c1OC,-47.7% (active)
3,Cn1cc(-c2nnc(N)nc2-c2c[nH]c3ccccc23)c2cc(Br)cnc21,65.2%
4,COC(=O)CNC(=O)COc1c(OC)c(OC)cc2oc(-c3cccc(C(=O)Nc4ccc(Cl)cc4)c3)cc(=O)c12,76.6%
5,CC1(C)CC(=O)C2=C(C1)N(Cc1ccc(C(=O)O)cc1)C1=C(C(=O)CC(C)(C)C1)C2c1ccc(Cl)cc1,93.7%
6,Cc1ccc2c(c1)C(=O)/C(=C/c1c[nH]c3ccccc13)S2,72.2%
7,Nc1nnc(-c2c[nH]c3ncc(Br)cc23)c(-c2c[nH]c3ccc(Br)cc23)n1,63%
8,COc1cc(C2CC(c3ccc(Oc4ccc(Cl)cc4)cc3)=NN2c2nc(-c3ccc(Cl)cc3)c(C#N)c(N3CCOCC3)n2)cc(OC)c1OC (stereo not given),98%
9,O=C(CN1CCN(c2ncnc3c2cnn3-c2ccccc2)CC1)Nc1ccc(Br)cc1,77.2%
10,CCOC(=O)C1=C(N)N(c2ccc(C)cc2)C2=C(C(=O)CC(C)(C)C2)C1c1ccccc1Br (stereo not given),99%
11,O=C1S/C(=C\c2ccc([N+](=O)[O-])cc2)C(=O)N1CCN1CCCCC1,107%
12,Cn1cc(-c2nnc(N)nc2-c2c[nH]c3ccc(F)cc23)c2cc(Br)cnc21,79.1%
13,O=C(Nc1ccc(OCC(=O)c2ccc(Cl)cc2)cc1)Nc1ccc(Cl)c(C(F)(F)F)c1,49.1%
14,Fc1ccc(-c2csc(Nc3cccc(Nc4nc(-c5ccc(F)cc5)cs4)c3)n2)cc1,60.1%
15,COc1cc2oc(-c3cccc(C(=O)Nc4ccc(Cl)cc4)c3)cc(=O)c2c(OCCN)c1OC,-93.7% (active)
16,COc1ccc(C(=O)COc2ccc(NC(=O)Nc3ccccc3)cc2)cc1,88.5%
17,Cc1ccc2c(c1)C(=O)/C(=C/c1ccc([N+](=O)[O-])cc1)S2,105%
18,Fc1ccc(/C=C/c2nc3ccccc3n3c(-c4ccc(Cl)cc4)nnc23)cc1,89.6%
19,Cc1ccc2sc3c(c2c1)Oc1nc[nH]c(=O)c1C3c1cccc(F)c1 (stereo not given),96.7%
20,COc1ccc(-n2c(SCC(=O)NNS(=O)(=O)c3ccccc3)nc3ccc(Cl)cc3c2=O)cc1,98.1%
